Experimental findings from PubChem BioAssay (NCI) are described below.

“And” between values parts separate entries of the source, which are not always exact repeats. Equal entries are not always repeated. The panel holds about 83,000 compounds, 20% with a hit somewhere; the sample as a whole holds those more often.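 Growth was measured after 48 h exposure to one concentration of compound in 96-well plates. Values under 10 count as active.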 A number with no mark means an inactive call. The source made the active and inactive calls.

Among the test systems are EKVX NSCLC; SN12C renal; UO-31 renal; ACHN renal; CAKI-1 renal; A498 renal; CCRF-CEM leukemia; MOLT-4 leukemia.
Holding throughout (test): NCI-60 one-dose screen, 48 h (100 = growth as untreated, 0 = no growth, -100 = all killed)
In another experiment the test system is SK-MEL-2 melanoma. The conditions noted are these: 10 µM unless noted.
The next experiment has as its system TK-10 renal. The conditions noted are these: 10 µM unless noted.

Regarding `COc1ccc2oc3cc(NCCN(C)C)ccc3c(=O)c2c1`, the growth with SK-MEL-2 melanoma was 108% and 107%; in the experiment on EKVX NSCLC (10 µM unless noted), 85.9%; with SN12C renal (10 µM unless noted), 81.7% and 64.2%; with UO-31 renal (10 µM unless noted) it was 82.9% and 67.4%; in the experiment on TK-10 renal, 106% and 98.9%; in the experiment with ACHN renal (10 µM unless noted), 74.5% and 58.9%. In addition, the growth in the experiment with CAKI-1 renal (10 µM unless noted) is 77.2% and 63.5%; with A498 renal (10 µM unless noted), 121% and 85.7%; in the experiment with CCRF-CEM leukemia (10 µM unless noted) it was 70.3%.

With `COc1ccc(CCO)cc1`, the growth with SK-MEL-2 melanoma was 91.7%; with EKVX NSCLC (10 µM unless noted), 107%; in the experiment on SN12C renal (10 µM unless noted), 100%; in the experiment with UO-31 renal (10 µM unless noted) it was 96.9%; in the experiment on TK-10 renal, 96.3%; with ACHN renal (10 µM unless noted) it was 103%. The growth in the experiment with CAKI-1 renal (10 µM unless noted) was 102%; with A498 renal (10 µM unless noted), 97.2%; in the experiment with CCRF-CEM leukemia (10 µM unless noted) it was 101%.

With `O=C1CCC(=O)N1CC1CC2CCC1C2` (stereo unspecified), the growth in the experiment with SK-MEL-2 melanoma was 97.5% and 111%; in the experiment on EKVX NSCLC (10 µM unless noted), 99% and 83.1%; in the experiment on SN12C renal (10 µM unless noted) it was 94% and 82.3%; with UO-31 renal (10 µM unless noted) it was 101% and 95.5%; in the experiment with TK-10 renal, 94.4% and 83.7%; in the experiment on ACHN renal (10 µM unless noted), 100% and 92.2%. For the same molecule, the growth with CAKI-1 renal (10 µM unless noted) is 67.2% and 91.1%; in the experiment on A498 renal (10 µM unless noted), 119% and 103%; in the experiment on CCRF-CEM leukemia (10 µM unless noted), 95.1% and 104%.

For the molecule `Cc1onc(-c2c(F)cccc2Cl)c1-c1ncc(-c2ccc(Cl)cc2)o1`, the growth in the experiment on SK-MEL-2 melanoma was 104% and 80%; in the experiment with EKVX NSCLC (10 µM unless noted), 53%; in the experiment on SN12C renal (10 µM unless noted), 71.9% and 37.3%; in the experiment on UO-31 renal (10 µM unless noted), 53.4% and 37.7%; with TK-10 renal, 84% and 53.8%; in the experiment with ACHN renal (10 µM unless noted), 46.1% and 31.3%. Further, the growth in the experiment with CAKI-1 renal (10 µM unless noted) was 14% and 32%; in the experiment with A498 renal (10 µM unless noted) it was 69.8% and 85.8%; in the experiment with CCRF-CEM leukemia (10 µM unless noted) it was 41.5%.

Turning to `CCOC(=O)C(N)Cc1cc(I)c(O)c(I)c1` (stereo unspecified), the growth was 108% and 120% with SK-MEL-2 melanoma; 101% and 113% in the experiment with EKVX NSCLC (10 µM unless noted); 103% and 98.7% with SN12C renal (10 µM unless noted); 81.6% and 78.6% with UO-31 renal (10 µM unless noted); 120% and 107% in the experiment with TK-10 renal; 106% and 96% in the experiment on ACHN renal (10 µM unless noted). Moreover, the growth was 91.6% and 89.2% with CAKI-1 renal (10 µM unless noted); 103% in the experiment with A498 renal (10 µM unless noted); 100% and 103% in the experiment with CCRF-CEM leukemia (10 µM unless noted).

As for `O=[N+]([O-])c1ccc(NC(c2ccccc2)c2ccc3cccnc3c2O)cc1` (stereo unspecified), the growth with SK-MEL-2 melanoma was 36.3%; in the experiment with EKVX NSCLC (10 µM unless noted), 19.9%; in the experiment on SN12C renal (10 µM unless noted), 14.8%; in the experiment with UO-31 renal (10 µM unless noted), -2.13% (active); in the experiment on TK-10 renal it was 42.7%; in the experiment on ACHN renal (10 µM unless noted), 15.8%. Besides, the results for the growth in the experiment with CAKI-1 renal (10 µM unless noted), in the experiment with A498 renal (10 µM unless noted) and with CCRF-CEM leukemia (10 µM unless noted) were 2.88% (active), 55.8% and 10.2%, respectively.

As to `COc1ccc(CCNC(=S)NN)cc1OC`, the growth in the experiment on SK-MEL-2 melanoma was 118%; in the experiment with EKVX NSCLC (10 µM unless noted), 103%; in the experiment on SN12C renal (10 µM unless noted) it was 117%; in the experiment on UO-31 renal (10 µM unless noted), 90.2%; in the experiment on TK-10 renal it was 120%; in the experiment on ACHN renal (10 µM unless noted), 102%. Further, the growth with CAKI-1 renal (10 µM unless noted) is 108%; with A498 renal (10 µM unless noted), 106%; with CCRF-CEM leukemia (10 µM unless noted), 92.5%.

On to `CN(C)CC(CN(C)C)C(O)c1ccccc1` (stereo unspecified), for which the growth in the experiment with SK-MEL-2 melanoma is 94.4%; in the experiment on EKVX NSCLC (10 µM unless noted) it was 96.1%; with SN12C renal (10 µM unless noted), 103%; in the experiment with UO-31 renal (10 µM unless noted) it was 96.1%; with TK-10 renal, 89.5%; in the experiment on ACHN renal (10 µM unless noted), 105%. The growth in the experiment with CAKI-1 renal (10 µM unless noted) is 98.2%; in the experiment with A498 renal (10 µM unless noted), 109%; in the experiment on CCRF-CEM leukemia (10 µM unless noted), 104%.

For the molecule `Cc1ccc2cccc([N+](=O)[O-])c2n1`, the growth with SK-MEL-2 melanoma was 104% and 111%; in the experiment on EKVX NSCLC (10 µM unless noted), 114%; in the experiment on SN12C renal (10 µM unless noted), 98.8% and 100%; in the experiment with UO-31 renal (10 µM unless noted), 88.3% and 73.6%; in the experiment on TK-10 renal, 109% and 111%; in the experiment with ACHN renal (10 µM unless noted), 105% and 96.9%. For the same molecule, the growth is 96.5% and 95.6% with CAKI-1 renal (10 µM unless noted); 117% and 109% with A498 renal (10 µM unless noted); 108% and 95.3% in the experiment with CCRF-CEM leukemia (10 µM unless noted).

For the molecule `CC1CCC(=O)N1c1ccc(N)cc1` (stereo unspecified), the growth is 99.7% in the experiment with SK-MEL-2 melanoma; 104% in the experiment on EKVX NSCLC (10 µM unless noted); 106% in the experiment on SN12C renal (10 µM unless noted); 93.7% in the experiment on UO-31 renal (10 µM unless noted); 94.8% with TK-10 renal; 104% with ACHN renal (10 µM unless noted). For the same molecule, the growth in the experiment with CAKI-1 renal (10 µM unless noted) is 102%; in the experiment on A498 renal (10 µM unless noted), 98.4%; in the experiment with CCRF-CEM leukemia (10 µM unless noted), 107%.

`Nc1ccccc1SC(CC(=O)c1ccccc1)c1cccc([N+](=O)[O-])c1` (stereo unspecified): the growth in the experiment with SK-MEL-2 melanoma is 113% and 81.9%; with EKVX NSCLC (10 µM unless noted) it was 96.5%; with SN12C renal (10 µM unless noted), 87.7% and 88.8%; with UO-31 renal (10 µM unless noted) it was 71.6% and 61.5%; in the experiment with TK-10 renal, 131% and 113%; with ACHN renal (10 µM unless noted), 90.1% and 90.7%. For the same molecule, the growth in the experiment on CAKI-1 renal (10 µM unless noted) is 70.9% and 95.2%; in the experiment with A498 renal (10 µM unless noted) it was 91.5% and 104%; in the experiment on CCRF-CEM leukemia (10 µM unless noted), 53.3% and 34.9%.

As to `S=c1nc[nH]c2nc[nH]c12`, the growth in the experiment on SK-MEL-2 melanoma was 54.6% [50 µM]; with EKVX NSCLC (10 µM), 89.9%; with EKVX NSCLC (50 µM), 73.9%; in the experiment with SN12C renal (10 µM), 69.5%; in the experiment on SN12C renal (50 µM), 31.5%; with UO-31 renal (10 µM) it was 34%. In addition, the growth in the experiment with UO-31 renal (50 µM) was 36.2%; with ACHN renal (10 µM), 50%; in the experiment with ACHN renal (50 µM), 20.5%; in the experiment with CAKI-1 renal (10 µM) it was 7.07% (active); in the experiment with CAKI-1 renal (50 µM), 21%; with A498 renal (10 µM), 71.1%. In addition, the growth in the experiment with A498 renal (50 µM) is 47.5%; with CCRF-CEM leukemia (10 µM), 13%; in the experiment with CCRF-CEM leukemia (50 µM) it was 16.8%; with MOLT-4 leukemia (10 µM), 10.6%; with MOLT-4 leukemia (50 µM) it was 13.3%.
